D2 ag-1 – activates the human D2 dopamine receptor; P14416; DiscoveRx PathHunter D2 beta-arrestin, luminescence, 90 min; 100% = 57 uM dopamine signal; activation, % (no concentration beside the values); hit rate 0.084% among 360,000; in the data active = activation above about 40%; inconclusive = between about 15% and that limit
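Agonist mode: compounds alone added to overnight-plated D2 PathHunter cells for 90 min at 37 C, with 57 uM final dopamine (EC100) defining full response. Beta-arrestin recruitment detected by chemiluminescent reagent, read after 1 h at ambient temperature.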
D2 PAM-1 – positive allosteric modulators of human D2 dopamine receptor | DiscoveRx D2 beta-arrestin cells, luminescence, 90 min; 100% = 57 uM dopamine signal | P14416 | hit rate 0.23% among 360,000 | potentiation, % (test concentration not listed); in the data active = potentiation above about 50%; inconclusive = mostly about 30% to 49%
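PathHunter beta-arrestin assay in DiscoveRx D2 cells. Compounds were added with an EC20 of dopamine (50 nM final) for 90 min at 37 deg C. Luminescence was read 1 h after detection reagent, with 57 uM dopamine as the EC100 control.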
D2 antag – antagonists of human D2 dopamine receptor; inhibition, % at 10 µM; HEK293 TREx D2 cells, calcium flux, dopamine EC80; hit rate 2% among 340,000; in the data active = inhibition above about 30%; inactive = below that, where a call was filed; note: 0% is about no effect
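Compounds are added to dye-loaded, induced HEK293 T-REx cells coupled to calcium release via D2; after a 3 min kinetic read an EC80 dopamine stimulus is given and fluorescence is recorded for 3 more min.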
D2 ag-2 – D2 dopamine receptor (human) agonism; HEK293 T-REx D2 cells, calcium flux agonist mode; activation, % at 2 µM; hit rate 0.53% among 340,000; AID 485358;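 active = activation over 3 SD above normal in the single-dose calcium agonist read, cut at about 30% in these data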; note: 0% is about no effect
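Agonism is scored from calcium flux in a force-coupled, inducible HEK293 cell line expressing D2, read kinetically for 180 s after compound addition against dopamine controls.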
D2 PAM-2 – positive allosteric modulators of human D2 dopamine receptor | HEK293 T-REx D2, calcium flux, EC20 dopamine potentiation | potentiation, % at 10 µM | hit rate 0.34% among 340,000 | AID 485347 | P14416;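 active = potentiation over 3 SD above the plate norm, cut at about 30% in these data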; note: 0% is about no effect
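Calcium flux readout, no-wash dye, 1 read/s. Inducible HEK293 Trex D2 line, overnight 30 C. Compound alone 180 s (agonist flags), then EC20 dopamine, another 180 s to score potentiation.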
D3 ag – confirmation of human D3 dopamine receptor agonists, beta-arrestin | hit rate 4% among 2,300 | DiscoveRx D3 beta-arrestin cells, luminescence, 90 min | shares compounds with D2 ag-2 | Potency, µM (series often up to 76.9 µM), for inactives: at the top dose activation, usual class: activators | AID 720506;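 note: potency is the fitted concentration of half-maximal effect; 100% = dopamine control response; nearly all actives have a fitted effect of over 70% in size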
Target sequence (P35462 whole entry, looked up): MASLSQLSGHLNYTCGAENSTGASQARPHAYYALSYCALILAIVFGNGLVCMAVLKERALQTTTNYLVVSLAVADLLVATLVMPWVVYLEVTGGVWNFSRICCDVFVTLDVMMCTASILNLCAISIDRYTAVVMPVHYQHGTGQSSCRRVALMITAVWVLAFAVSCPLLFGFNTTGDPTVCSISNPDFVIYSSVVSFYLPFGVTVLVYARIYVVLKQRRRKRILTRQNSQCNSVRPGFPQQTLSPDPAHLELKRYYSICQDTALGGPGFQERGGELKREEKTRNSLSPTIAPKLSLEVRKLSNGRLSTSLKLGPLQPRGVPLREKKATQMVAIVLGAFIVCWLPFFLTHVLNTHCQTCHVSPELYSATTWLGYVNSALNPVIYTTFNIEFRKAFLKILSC
D2 ag-3 – D2 receptor agonism, beta-arrestin counterscreen; DiscoveRx PathHunter D2 beta-arrestin, luminescence, 90 min; response scale: percent relative to full dopamine signal; shares compounds with D2 ag-2; hit rate 5.9% among 2,300; Potency, µM (top dose mostly 76.9 µM), for the others: top-dose activation, actives largely listed as activators; note: potency is the fitted concentration of half-maximal effect; % of control where 0% means no effect; nearly all actives have a fitted effect of over 70% in size
Active calls of the source: *; ? = inconclusive; / = no result shown; ! = not confirmed by another sample. Compounds with a hit are over-represented: about 2.4% of the library has one in this group of screens. Unless noted, calls come from the whole dose curve; as a rule, active = well fitted activation curve with a large enough effect; inconclusive = small, poorly fitted or top-dose-only effect; inactive = flat fitted curve, though single readings scatter.

SMILES	D2 ag-1	D2 PAM-1	D2 antag	D2 ag-2	D2 PAM-2	D3 ag	D2 ag-3
CCc1ccc(NC(=O)N2CC(C)Oc3ccc(C)cc32)cc1 (stereo not drawn)	/	/	/	0	8	/	/
Cc1ccc(/C([O-])=C(/C(=S)NCc2ccccc2)[n+]2ccccc2)cc1[N+](=O)[O-]	-4	-4	8	31*	-18	-15%	-7%
CCCNC(=O)CN1C(=O)CSc2ccc(S(=O)(=O)N3CCC(C)CC3)cc21	/	/	/	0	-3	/	/
O=C(CCN1CCN(c2ccccc2F)CC1)Nc1ccccc1F	8	-19	86*	55*	-2	?	?
COc1ccccc1C(=O)NCCN1CCN(c2ccccc2)CC1	?	?	83*	72*	-13	?	?
COc1ccc(NC(=O)CN(C)S(=O)(=O)c2ccc3[nH]c4c(c3c2)CCCC4)cc1Cl	/	/	/	0	3	/	/
OCCC1CN(CCCc2ccccc2)CCN1Cc1ccc(F)cc1 (stereo not drawn)	-2	-32	29	1	-18	/	/
O=C(O)c1nn(CCOc2cccc(Cl)c2)c(=O)c2ccccc12	-3	1	-4	0	1	/	/
CCOC(=O)N1CCc2c(sc(N)c2C#N)C1	?	54*	58*	74*	-26	?	?
CCOc1ccccc1NC(=O)COC(=O)c1ccccc1SCC(=O)N1CCCC1	6	8	1	0	2	/	/
O=C(NCCCc1ccccc1)c1ccc(F)cc1	0	-7	-10	0	4	/	/
CC1(C)C2CC[C@]1(C)C(=O)N(CCCCN1CCN(c3ccccn3)CC1)C2=O	70*	?	116*	86*	-21	?	0.063µM*
OC(COCC1COc2ccccc2O1)CN1CCN(c2ccccn2)CC1 (stereo not drawn)	45*!	25	83*	77*	-23	?	?
C(=N\Nc1nc(-c2ccccc2)cs1)/c1ccncc1	4	-5	-15	1	-5	/	/
COc1ccc(CNC(=O)C2CCN(S(=O)(=O)c3ccc4c(ccn4C)c3)CC2)cc1	/	/	/	0	-1	/	/
O=C(O)c1cn(-c2ccccc2)nc1-c1cccnc1	0	-1	5	1	2	/	/
CCc1nc2ccc(C(=O)N3CCCCC3)cn2c1N(C)CCCc1ccccc1	-3	-5	/	/	/	/	/
O=C(Nc1cc(=O)c2ccccc2o1)N1CCCCC1	-1	-13	17	2	9	/	/
Cc1ccc(S(=O)(=O)NCCC(=O)Nc2ccc(C)cc2C(=O)c2ccccc2)cc1	-6	-1	18	-1	-7	-4%	-5%
O=C(NN=C1CCCC1)c1cc(-c2ccccc2)n[nH]1	-1	0	/	/	5	/	/
Cc1ccc(C)c(NC(=S)N2CCN(c3ccccn3)CC2)c1	-2	-14	-16	19	-5	0%	3%
COc1ccc(NC(=O)CN2CCN(c3ccccc3F)CC2)cc1	-1	-42	-1	0	6	/	/
COc1ccc(NC(=O)NCCCN2CCN(c3ccccc3F)CC2)cc1	6	-4	92*	82*	-25	?	24%
CC(=O)CC(C)(C)Nc1nc2cc([N+](=O)[O-])ccc2o1	-4	-12	-8	0	-15	/	/
Cc1nn(-c2ccccc2)c(Cl)c1/C=N/N1CCN(c2ccccn2)CC1	-1	-6	3	-1	-11	/	/
SMILES	D2 ag-1	D2 PAM-1	D2 antag	D2 ag-2	D2 PAM-2	D3 ag	D2 ag-3
COc1ccc(/C(O)=C/c2nc3ccc(C(=O)NCCc4cccc(C)c4)cc3[nH]c2=O)cc1OC	4	-3	-12	18	4	-18%	?
O=C(NCCCNC(=O)c1ccc(F)cc1)c1ccc(F)cc1	2	-51	-5	0	-10	/	/
O=C(c1ccco1)N1CCN(CCCCOc2cccc3ccccc23)CC1	?	3	84*	76*	-26	?	?
COc1cccc(CN2CCN(Cc3cc(OC)c(OC)c(OC)c3)CC2)c1OC	5	-11	4	0	-9	0%	-1%
COC(=O)c1cccc(CN2C(=O)SC(Nc3ccccc3C)C2=O)c1 (stereo not drawn)	/	/	/	-1	10	/	/
COc1cccc(NC(=O)CN(C)C(=O)C(Sc2ccccc2)c2ccccc2)c1 (stereo not drawn)	-4	-13	0	0	-13	-4%	0%
COc1ccccc1Nc1nc(-c2sc(NC(=O)c3ccccc3)nc2C)cs1	-2	-8	9	1	-2	/	/
COc1cccc(-c2c(C(=O)N/N=C/c3cccs3)nnn2-c2nonc2N)c1	-7	-4	21	3	23	-13%	-5%
CC(C)CC[n+]1ccccc1/C=C/c1ccc(N(C)C)cc1	-2	-10	5	10	11	10%	17%
COc1cccc(NC(=O)CCN2CCN(c3ccccc3F)CC2)c1	?	-8	77*	76*	-24	?	?
O=C(CN1CCN(c2ccccc2)CC1)Nc1ccc(Oc2ccccc2)cc1	11	18	58*	55*	-30	?	?
CCOc1ccc(N(C)S(=O)(=O)c2ccc3c(c2)C(C)(C)C(=O)N3C)cc1	/	/	/	-1	-4	/	/
COc1ccccc1N1CCN(CC(O)COc2ccc(C)c(C)c2)CC1 (stereo not drawn)	-2	-20	/	/	/	/	/
N#Cc1c(/N=C/c2ccc(-c3ccccc3C(=O)O)o2)sc2c1CCCC2	14	14	-13	66*	-11	?	?
C/C(=N\NC(=O)c1nnn(-c2nonc2N)c1-c1ccccc1)c1ccco1	-15	-14	-2	10	26	2%	1%
O=C(O)C1C2C=CC(C3CC23)C1C(=O)NCCc1ccccc1 (stereo not drawn)	-1	-11	5	32*	-23	12%	15%
O=C(c1cccs1)N1CCC(C(=O)N2CCN(Cc3ccc4c(c3)OCO4)CC2)CC1	?	7	52*	68*	-22	17%	?
O=C(c1cc(S(=O)(=O)N2CCOCC2)ccc1Cl)N1CCN(c2ccccn2)CC1	3	1	-3	0	-7	/	/
COc1ccccc1NC(=O)CN1CCN(c2ccccn2)CC1	?	5	50*	14	12	29%	?
O=C(NCCc1ccccc1Cl)c1ccc2c(=O)n(-c3ccccc3)c(=O)[nH]c2c1	/	/	/	0	/	/	/
CCCSc1nc2sc3c(c2c(=O)n1Cc1ccccc1)CC(C)(CC)OC3 (stereo not drawn)	/	/	/	1	-6	/	/
